According to PubChem BioAssay:
A number with no mark means an inactive call. Unless noted, no stated cut-off is given here; in the data, active means inhibition above about 30%; inactive means the rest.

What was measured:
[1] = molecular target: Nuclear receptor coactivator 3 (Homo sapiens) (UniProt Q9Y6Q9); assay: NCOA3 GAL4-fusion reporter inhibition – cell-based, luminescence, quadruplicate, confirmation (AID 588792;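 active means mean inhibition over 43.08%, the solvent-only control mean plus 3 SD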;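 further: 0% = DMSO treated cells and 100% = gossypol at 36 µM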); settings: HEK293 GAL4-SRC3 luciferase reporter, at 3.6 µM, stronger effect = higher value
Chain of Nuclear receptor coactivator 3 (Homo sapiens) (Q9Y6Q9 whole entry, looked up, the tested form may be a part): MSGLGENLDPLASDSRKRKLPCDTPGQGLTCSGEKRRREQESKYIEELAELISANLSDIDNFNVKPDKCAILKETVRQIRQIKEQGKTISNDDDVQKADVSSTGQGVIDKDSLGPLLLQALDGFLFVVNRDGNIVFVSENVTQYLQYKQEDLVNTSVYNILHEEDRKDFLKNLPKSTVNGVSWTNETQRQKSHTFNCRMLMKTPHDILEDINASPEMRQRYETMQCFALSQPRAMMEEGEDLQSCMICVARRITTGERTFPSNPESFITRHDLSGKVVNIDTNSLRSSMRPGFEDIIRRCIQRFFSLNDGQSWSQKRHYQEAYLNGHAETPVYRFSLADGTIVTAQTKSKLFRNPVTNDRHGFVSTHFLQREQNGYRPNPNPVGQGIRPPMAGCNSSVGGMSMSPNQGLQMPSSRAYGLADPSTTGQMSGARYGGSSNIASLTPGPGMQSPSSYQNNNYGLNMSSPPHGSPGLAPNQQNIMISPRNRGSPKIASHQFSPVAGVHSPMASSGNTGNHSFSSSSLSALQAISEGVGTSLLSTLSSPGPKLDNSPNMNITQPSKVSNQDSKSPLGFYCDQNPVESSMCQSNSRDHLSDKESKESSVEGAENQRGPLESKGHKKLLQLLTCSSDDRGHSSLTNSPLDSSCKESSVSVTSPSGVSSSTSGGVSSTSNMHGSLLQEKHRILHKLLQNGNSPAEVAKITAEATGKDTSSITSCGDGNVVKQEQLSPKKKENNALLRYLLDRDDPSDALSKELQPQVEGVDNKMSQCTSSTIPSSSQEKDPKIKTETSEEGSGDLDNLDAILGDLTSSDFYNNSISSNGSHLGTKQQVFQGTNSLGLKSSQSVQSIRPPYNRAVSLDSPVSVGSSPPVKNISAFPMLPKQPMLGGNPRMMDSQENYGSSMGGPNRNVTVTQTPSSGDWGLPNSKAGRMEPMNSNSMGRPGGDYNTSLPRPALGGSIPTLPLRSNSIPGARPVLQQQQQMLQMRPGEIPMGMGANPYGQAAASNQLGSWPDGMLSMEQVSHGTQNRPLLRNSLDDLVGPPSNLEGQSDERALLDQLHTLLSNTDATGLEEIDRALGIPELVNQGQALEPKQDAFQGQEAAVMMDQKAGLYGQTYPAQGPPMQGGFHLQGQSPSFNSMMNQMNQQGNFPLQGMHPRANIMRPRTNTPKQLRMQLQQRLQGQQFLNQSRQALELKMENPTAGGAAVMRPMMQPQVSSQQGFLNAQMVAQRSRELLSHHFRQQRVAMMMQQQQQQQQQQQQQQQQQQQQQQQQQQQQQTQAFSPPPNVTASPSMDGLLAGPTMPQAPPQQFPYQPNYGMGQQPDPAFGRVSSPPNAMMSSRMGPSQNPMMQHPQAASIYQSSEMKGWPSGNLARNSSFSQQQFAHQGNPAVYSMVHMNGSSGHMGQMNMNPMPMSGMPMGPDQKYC

[2] = system: transactivating tegument protein VP16 (Human herpesvirus 1), Gal4-VP16 luciferase reporter; assay: repression of VP16-driven luciferase reporter – cell-based, luminescence, high throughput, counter-screen for SRC3 inhibitor project (AID 588794); settings: mammalian cells, at 3.6 µM, stronger effect = higher value

| SMILES | inhibition [1] [%] | inhibition [2] [%] |
| --- | --- | --- |
| COCC(C)n1c(SCC(=O)NC(=O)Cc2ccccc2)nc2ccccc2c1=O (configuration not stated) | 19.1 | -4.14 |
| Cc1ccc(S(=O)(=O)NCCC(=O)Nc2ccncc2)cc1C | -1.9 | -0.54 |
| CCOC(=O)c1c(-c2ccccc2)oc2ccc(O)c(CN3CCOCC3)c12 | -5.57 | 4.57 |
| COc1cc(C(=O)NC2CCCc3c2cnn3-c2ccccc2F)cc(OC)c1OC (configuration not stated) | 2.41 | 21 |
| CC(=O)/C=C/c1ccc2ccccc2n1 | -15.9 | 18.8 |
| Cn1nc(C(F)(F)F)cc1C(=O)Nc1ccc(Cl)cc1 | 4.63 | 8.1 |
